Screening data from PubChem BioAssay.
Only a selection was taken, and hits are over-represented in it overall.
BL2 CD40 inh: CD40 pathway inhibition in BL2 cells | BL2 NF-kB luciferase reporter, CD40L-induced, 4 h | inhibition, % at 10 µM | hit rate 0.94% among 83,000 | AID 1053188;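 active = mean inhibition of at least 50% with a set share of replicates also reaching that level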
A number is an active result.

`COc1cccc(Nc2nc(-c3ccc4c(c3)OCCO4)cs2)c1` gave BL2 CD40 inh inactive.
Screening CCOC(=O)c1cn2nc(N3CCCCC3)ccc2n1 returned BL2 CD40 inh 66.
N#C[C@H]1[C@H](c2ccc(C#Cc3ccccc3F)cc2)[C@H](CO)N1C(=O)C1CCC1 was read as BL2 CD40 inh inactive.
Screening O=C(NCCc1ccncc1)[C@H]1[C@H](CO)[C@H]2Cn3c(cccc3=O)[C@@H]1N2Cc1ccccc1F returned BL2 CD40 inh inactive.
O=C(C1CCCCC1)N1CC[C@@H]2[C@@H](CO)Nc3ccc(Br)cc3[C@@H]21 was read as BL2 CD40 inh inactive.
`C[C@H]1CN([C@@H](C)CO)C(=O)c2cccc(NC(=O)Nc3cccc4ccccc34)c2O[C@H]1CN(C)Cc1ccc(C(=O)Nc2ccccc2N)cc1` gave BL2 CD40 inh inactive.
`CN(C)C(=O)c1cccc(-c2ccc(C3[C@@H]4CN(Cc5nccs5)C[C@H]3N4)cc2)c1` (stereo partly drawn) gave BL2 CD40 inh inactive.
Screening C[C@@H]1CN([C@H](C)CO)C(=O)c2c(c3ccccc3n2C)-c2ccccc2CO[C@H]1CN(C)C(=O)c1ccccc1 returned BL2 CD40 inh inactive.
For O=C1c2cccc3cccc(c23)C(=O)N1Cc1cccnc1 the results were BL2 CD40 inh inactive.
Screening COc1ccc2c3c(n(C)c2c1)[C@H](CO)NCC31CN(Cc2ccc(-c3ccccn3)cc2)C1 returned BL2 CD40 inh inactive.
For Cc1cc(C(=O)COc2cccnc2[N+](=O)[O-])c(C)n1Cc1ccco1 the results were BL2 CD40 inh inactive.
`CCOC(=O)N(C)C[C@H]1OCc2ccccc2-c2c(n(C)c3ccccc23)C(=O)N([C@@H](C)CO)C[C@H]1C` gave BL2 CD40 inh inactive.
`Cc1nc(-c2ccc(F)cc2)c(CC(=O)N(C)CC(=O)Nc2ccc(Br)cc2C)s1` gave BL2 CD40 inh 92.
Screening CN(C)C(=O)c1cccc(-c2cnc3c(NC=O)cc(-c4cccc(C(F)(F)F)c4)cn23)c1 returned BL2 CD40 inh 65.
For CN1C[C@@H](O)COC[C@@H]2O[C@H](CC(=O)NC3CCCC3)CC[C@H]21 the results were BL2 CD40 inh inactive.
For N#Cc1cccc(-c2ccc3c(c2)[C@@H]2[C@@H](CCN2C(=O)CN2CCOCC2)[C@H](CO)N3)c1 the results were BL2 CD40 inh inactive.
For COC(=O)c1ccc(CSc2cc(C)c3cc(C)cc(C)c3n2)o1 the results were BL2 CD40 inh 55.
CNC(=O)c1cc2c(s1)CCCCCC2 was read as BL2 CD40 inh inactive.
Screening COc1ccccc1-c1ccc2n(c1=O)C[C@@H]1[C@@H](CO)[C@H](C(=O)NC3CCC3)N(C(=O)NC(C)C)[C@H]21 returned BL2 CD40 inh inactive.
`COc1ccc(-c2cc(NC=O)c3ncc(-c4cccc(C(=O)N(C)C)c4)n3c2)cn1` gave BL2 CD40 inh inactive.
Screening O=C(CC(F)(F)F)N1C[C@@H]2[C@H](c3ccccc31)[C@@H](CO)N2C(=O)C1CCCC1 returned BL2 CD40 inh inactive.
Screening O=C(C1CC1)N1[C@H](CO)[C@@H]2c3ccccc3N(S(=O)(=O)c3ccccc3)C[C@@H]21 returned BL2 CD40 inh inactive.
COCC(C)n1c(C)cc(C(=O)COC(=O)c2cccn2C)c1C (stereo not drawn) was read as BL2 CD40 inh 52.
COc1ccc2c3c([nH]c2c1)[C@@H](CO)N(C(=O)Nc1ccc(F)cc1)CC31CCN(C(=O)Cc2ccncc2)CC1 was read as BL2 CD40 inh inactive.
`Cc1cnc(NC(=O)c2cc3c(s2)CCCC3)s1` gave BL2 CD40 inh 65.3.
CCS(=O)(=O)N1CC2(C1)[C@H](c1ccccc1)[C@H](CO)N2C(=O)c1ccccc1 was read as BL2 CD40 inh inactive.
For CC(C)OC(=O)N(C)C[C@@H]1OCc2ccccc2-c2ccccc2C(=O)N([C@H](C)CO)C[C@@H]1C the results were BL2 CD40 inh inactive.
Cc1ccc(-c2nc(N/N=C/c3ccncc3)c3ccccc3n2)cc1 was read as BL2 CD40 inh 53.0.
O=S(=O)(c1cccc(F)c1)N1[C@@H]2CNC[C@H]1C2c1ccc(/C=C/c2ccccc2)cc1 (stereo partly drawn) was read as BL2 CD40 inh inactive.
c1c2c(cc3sc(N4CCOCC4)nc13)OCCO2 was read as BL2 CD40 inh 87.
`O=C(NC1CCCCNC1=O)c1ccccc1` (stereo not drawn) gave BL2 CD40 inh inactive.
`Cc1ccc(N2C(=O)c3cccc4c([N+](=O)[O-])ccc(c34)C2=O)c2cccnc12` gave BL2 CD40 inh inactive.
COC(=O)c1ccc(CSCc2ccc(C(=O)OC)o2)o1 was read as BL2 CD40 inh inactive.
For COc1ccc(NC(=O)N2C[C@@H]3N[C@H](C2)C3c2ccc(-c3ccncc3)cc2)cc1 (stereo partly drawn) the results were BL2 CD40 inh inactive.
For C[C@@H]1CN([C@@H](C)CO)C(=O)c2cccc(NC(=O)CCCCCC(=O)Nc3ccccc3N)c2O[C@H]1CN(C)S(=O)(=O)c1cn(C)cn1 the results were BL2 CD40 inh inactive.
`Cc1cc(C(=O)COC(=O)c2ccco2)c(C)n1Cc1ccco1` gave BL2 CD40 inh 101.
COc1ccc(-c2cnc3n2CCCCC3)cc1 was read as BL2 CD40 inh inactive.
Screening CC1(C)Oc2ccc(C#N)cc2C(N2CCCC2=O)C1O (stereo not drawn) returned BL2 CD40 inh inactive.
